Screening results: PubChem BioAssay, several laboratories
Sampled rows, rich in hits. Any-hit rate of the full collection: about 1.8%.
SUMO Mot1 rescue: inhibitors of SUMOylation pathway: yeast Mot1-301 growth rescue | S. cerevisiae Mot1-301 growth rescue, ATP luminescence, 38.5C; percent above DMSO median, 100 means doubled | growth rescue, % at 18.8 µM | actives 1% (n = 320,000) | AID 2716;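 active means every valid replicate shows activation above 250% relative to neutral control wells; inactive means the rest, any valid replicate at or below 250%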;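 further: OY570 slx delta 5 strain wells were the positive control but not used for scaling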
NLRP3 yeast inh: inhibitors of NALP3 inflammasome in yeast; actives 0.39% (n = 330,000); AID 2825; inhibition, % at 10 µM; Yeast reconstituted NLRP3/ASC/caspase-1, beta-gal luminescence, 24 h;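 active means inhibition of 50% or more; inactive means inhibition below 50%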;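 further: plate controls were induced DMSO wells for no effect and uninduced yeast grown without galactose for full effect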
PolyA inhibitor: yeast polyadenylation inhibition. AID 1875. actives 0.02% (n = 300,000). S. cerevisiae SKY197-pL101 polyadenylation reporter, beta-gal luminescence; efflux-impaired pdr1/pdr3 knockout yeast; score 100 = 6 SD above DMSO. activity score, % at 12 µM;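 active means lowest replicate activity score at least 50, where 100 means six control SD above control mean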;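 further: yeast exposed to compound for 9 h at 30 °C; higher score means more reporter readthrough which indicates perturbed polyadenylation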
NALP1 inh: NALP1 inhibition. S. cerevisiae NALP1/ASC/caspase-1 growth, X-gal OD620, 72 h. inhibition, % at 10 µM. actives 0.61% (n = 280,000); in the data active means inhibition mostly above about 24%, no sharp cut-off; inactive means mostly below about 32%
Yeast Mot1 SUMO: SUMO pathway inhibitors in yeast Mot1-301 growth; shares compounds with SUMO Mot1 rescue; S. cerevisiae Mot1-301 galactose growth, ATP luminescence, 24 h; -100 = growth of slx-deleted rescue strain; growth activity, percent, % at 42 µM; 2,300 tested, under 10 active; AID 493004;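 active means Signal drops as the depositor expects, and the fitted half-maximal dose is no more than ten times the top valid tested dose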;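 further: more negative values mean stronger growth rescue toward the control strain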
* = called active by the depositor; ? = inconclusive; nt = no result shown; + = active, no number; [ ] = another dose, or the depositor's remark.

SMILES	SUMO Mot1 rescue	NLRP3 yeast inh	PolyA inhibitor	NALP1 inh	Yeast Mot1 SUMO
Cc1cc(NC(=O)CSc2ncn(-c3ccccc3)n2)no1	925*	11	2	-8	0
COc1ccccc1NC(=O)CN(c1ccc(C)cc1)S(=O)(=O)c1c(C)n[nH]c1C	981*	-2	-10	-6	1
CC(C)(C)NC(=O)COC(=O)c1ccc(O)cc1	-11	-2	-14	12	nt
CC(=O)c1c(-c2ccc(Cl)cc2)c2ccccc2[nH]c1=O	-7	24	10	13	nt
COc1ccc(NC(=O)CCN=C2NS(=O)(=O)c3ccccc32)cc1S(=O)(=O)N(C)C	-3	8	nt	nt	nt
Nc1ccc(N2CCN(c3ccc(F)cc3)CC2)cc1	903*	16	-15	0	0
O=C(c1cccc(NS(=O)(=O)c2ccccc2)c1)N1CCN(c2ccccc2)CC1	-14	4	0	nt	nt
COc1ccc(NC(=O)CSc2nnc(-c3ccccn3)n2-c2ccccc2)cc1OC	475*	3	-2	10	0
CCCCOc1cc(C(=O)NCCN(CC)CC)c2ccccc2n1	71	14	-5	15	nt
Fc1cccc(Nc2c3c(nc4ccccc24)CCC3)c1	-3	24	-6	20	nt
CCC1CCCCN1CCCNC(=O)CCCOc1cc(=O)n(C)c2ccccc12 (stereo unspecified)	1	15	12	4	nt
O=c1nc(-c2ccccc2)c(-c2ccccc2)n[nH]1	-6	nt	16	6	nt
CCOC(=O)CN1NC2(CCC(C(C)(C)C)CC2)NC1=S (stereo unspecified)	500*	7	-13	4	0
CCOC(=O)c1nc(Nc2ccccc2CC)c2ccccc2n1	996*	12	20	0	0
CCCCCCCCCC(=O)NNC(=O)c1c(O)c2ccccc2n(CCC)c1=O	-12	2	14	-10	nt
CCOC(=O)CS(=O)(=O)c1ccc2ccccc2c1	955*	-2	-3	-9	2
COc1ccc(-c2[nH]ncc2C2N=C(N)Nc3nc4ccccc4n32)cc1 (stereo unspecified)	38	1	0	1	nt
Cc1ccccc1NC(=O)CSc1nc2n(n1)CCCCC2	-8	21	-4	12	nt
COC(=O)C(C)N1C(=O)S/C(=C/c2cc(C)n(C(C)C)c2C)C1=O (stereo unspecified)	-6	8	9	nt	nt
COc1ccccc1CNc1ncnc2c1nnn2Cc1ccccc1	514*	11	6	1	0
COc1ccc(S(=O)(=O)N2CCCOC2CNC(=O)C(=O)NCCCN2CCOCC2)cc1C (stereo unspecified)	415*	18	1	22	-1
COc1cccc(CN(CC(=O)NCC2CCCO2)C(=O)CCC(=O)Nc2cc(C)on2)c1 (stereo unspecified)	nt	-3	-2	-16	nt
Cc1cc(NC(=O)CSc2nnc3c(C)cc4c(C)ccc(C)c4n23)no1	-1	12	-5	13	nt
N#Cc1ccc(C(=O)OCCc2cc3ccccc3c(=O)o2)cc1	23	44	nt	nt	nt
NC(=O)CN1CCOCCN(CC(N)=O)CCOCC1	410*	10	12	12	0
SMILES	SUMO Mot1 rescue	NLRP3 yeast inh	PolyA inhibitor	NALP1 inh	Yeast Mot1 SUMO
COc1cc2cc(C)c3nnc(SCC(=O)Nc4cc(C)on4)n3c2cc1OC	421*	14	18	-11	1
COc1ccc(S(=O)(=O)N2CCOC23CCN(S(=O)(=O)c2ccc(F)cc2)CC3)cc1	-7	24	-8	nt	nt
CCCCCCC(C)n1[nH]c(=O)c2c(C)cc(=O)[nH]c21 (stereo unspecified)	531*	6	1	nt	0
COC(=O)c1ccc(CN2CCN(C3CCCCC3)C(CCO)C2)cc1 (stereo unspecified)	403*	-11	7	-3	-1
O=C(COc1ccc(C(=O)c2ccccc2)cc1)Nc1ncccc1O	-22	5	7	13	nt
Clc1ccc(Nc2ccccc2)nn1	-9	17	2	0	nt
CCN(CC)c1ccc(C=C2C(=O)OC(c3ccccc3)OC2=O)cc1 (stereo unspecified)	+	19	-13	1	0
CC(C)N=C(Nc1cccnc1)c1ccccc1	-17	1	5	16	nt
Nc1c(C(=O)N/N=C/c2cccnc2)oc2nc(-c3ccco3)cc(-c3ccco3)c12	-8	15	-10	-20	nt
COc1cc(C(=O)OCC(=O)NCc2ccccc2)cc(NC(=O)c2ccco2)c1OC	383*	11	8	2	0
O=C1C=C(c2ccccc2)OC2(CCCC2)O1	-13	-2	0	nt	nt
COc1ccc(NS(=O)(=O)c2cccc(C(=O)NCCCn3ccnc3)c2)cc1	452*	4	1	nt	0
O=C1CC(c2ccccc2)c2ccc(O)cc2O1 (stereo unspecified)	+	6	0	5	0
COc1ccc(N2CCN(CCCNC(=O)C(=O)c3c(C)[nH]c4ccccc34)CC2)cc1	413*	-6	12	24	0[21 µM]
CCc1nonc1NC(=O)c1oc2ccc(F)cc2c1C	nt	7	19	2	nt
CCn1c(C2CC(=O)N(c3ccc(C)c(C)c3)C2)nc2ccccc21 (stereo unspecified)	-19	24	-5	nt	nt
CCn1c2c(c(=N)c3c1CCC3)CCCC2	19	6	12	2	nt
COC(=O)c1ccc(CN2CCC(Oc3cccc(C(=O)N4CCOCC4)c3)CC2)cc1	-35	13	-8	6	nt
Cc1ccc(/C=C/C(=O)O)cc1S(=O)(=O)N(CCO)CCO	390*	-2	7	8	0
Cc1ccc(NC(=S)c2ccncc2)cc1	20	-12	-3	20	nt
O=c1c2ccccc2ncn1-c1ccc(Cl)cc1Cl	747*	26	-7	-3	1
COCCn1c(C)cc(C(=O)CN2C(=O)NC3(CCCCCCC3)C2=O)c1C	667*	7	-9	33	0
O=C(NCCN1CCN(c2ccccc2)CC1)c1ccc(NC(=O)C2CCCO2)cc1 (stereo unspecified)	-18	2	-3	42*	nt
c1ccc2c(c1)OCCOCCOc1ccccc1OCCOCCO2	735*	18	9	29	1
Clc1ccccc1-c1ccc2ncnc(NCc3ccc4c(c3)OCO4)c2c1	629*	10	nt	nt	nt
O=C(COc1ccc(F)cc1Cl)N(Cc1nnc(-c2ccccc2Cl)o1)C1CC1	510*	15	9	11	0
COc1cc2c(cc1OC)C(c1ccc(SC)cc1)CC(=O)N2 (stereo unspecified)	666*	9	23	-1	-1
CCNc1nc(NCC)nc(SCCOC(=O)Nc2ccccc2)n1	+	14	?	3	0
